± gives the standard deviation.
Tests used:
Streptococcus suis HE06 = assay: percent growth relative to DMSO control; higher = less growth inhibition; details: 10 µM; incubation time 18 h
Method: (§1)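 CLSI broth microdilution: 5x10^4 CFU of Streptococcus suis (strain P1/7 or HE06) incubated with 10 µM Pathogen Box compound in cation-adjusted Mueller Hinton broth, 37 °C, 5% CO2, 18 h. Growth read as OD600 and expressed as percent of the DMSO-treated control (100%); mean ± SD of three independent experiments.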

Streptococcus suis P1/7 = assay: as above; details: 10 µM; incubation time 18 h
Method: as §1

Structure (SMILES): C[C@H](C(N)=O)N1CCCC[C@H]1c1ccc(OCc2cccc(F)c2)cc1
- percent growth (Streptococcus suis HE06): 85.5 ± 23%
- percent growth (Streptococcus suis P1/7): 63.4 ± 26%

Structure (SMILES): CS(=O)(=O)N1CCC(Cn2nc(Cc3cccc4ccccc34)c3c(N)ncnc32)CC1
- percent growth (Streptococcus suis HE06): 91.3 ± 29%
- percent growth (Streptococcus suis P1/7): 65.7 ± 20%

Structure (SMILES): COc1ccc(C2=NN(C3CCCCCC3)C(=O)[C@@H]3CC=CC[C@H]23)cc1OCCCCOc1ccc(-c2nn[nH]n2)cc1
- percent growth (Streptococcus suis HE06): 0%
- percent growth (Streptococcus suis P1/7): 0.12 ± 0.21%

Source: the supplement of paper PMC7866885, “A novel bicyclic 2,4-diaminopyrimidine inhibitor of Streptococcus suis dihydrofolate reductase” (PeerJ, 2021)
